Bioassay records (PubChem)
Only some compounds are listed: those with a hit (about 3.7% of all), similar ones and a draw of the others.
BoNT-A LC inh2: BoNT/A light chain protease inhibitors, primary screen, biochemical, flow cytometry, MLPCN library; multiplex microsphere protease substrate cleavage; Botulinum neurotoxin type A light chain protease (Clostridium botulinum A str. ATCC 3502); inhibition, % at 10 µM; 360,000 tested, 0.17% active; AID 588499, 2011; further: plate controls were buffer without enzyme for full effect and enzyme alone for no effect
Autofluor counter: compound fluorescence in toxin protease inhibitor counterscreen; 360,000 tested, 3.1% active; compound autofluorescence counterscreen, microsphere flow cytometry; active compounds read high; fluorescence intensity (concentration not given with the values); in the data active means fluorescence intensity above about 16000; inconclusive means no clear call, values can overlap the other calls
Anthrax LF prot: Bacillus anthracis LF protease inhibitors, primary screen, biochemical, multiplex microsphere, MLPCN library; AID 588501, 2011; 360,000 tested, 0.12% active; multiplex microsphere protease cleavage assay; Lethal factor (Bacillus anthracis), P15917; inhibition, % at 10 µM; further: plate controls were buffer without enzyme for full effect and enzyme alone for no effect
MazEF act: activators of E. coli MazEF toxin-antitoxin RNase, primary screen, biochemical, fluorescence, uHTS | Endoribonuclease toxin MazF (Escherichia coli (strain K12)), P0AE70 | FAM/BHQ RNA-DNA oligo cleavage fluorescence, 5 h | activation, % at 20 µM | 350,000 tested, 0.32% active | AID 504720, 2011; in the data active means activation above about 50%
Target sequence (P0AE70 whole entry, looked up): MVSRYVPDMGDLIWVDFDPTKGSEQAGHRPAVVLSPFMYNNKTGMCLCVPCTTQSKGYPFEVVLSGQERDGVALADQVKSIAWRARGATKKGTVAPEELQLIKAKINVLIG
BoNT F protease: BoNT/F light chain protease inhibitors, primary screen, biochemical, flow cytometry, MLPCN library | Multiplex microsphere protease cleavage assay | 360,000 tested, 0.22% active | inhibition, % at 10 µM | AID 588497, 2011 | Botulinum neurotoxin type F light chain protease (Clostridium botulinum); in the data active means inhibition above about 35%, passing the limit was not always enough; inconclusive means no clear call, values can overlap the other calls; further: plate controls were buffer without enzyme for full effect and enzyme alone for no effect
An asterisk follows results filed as active; ? = inconclusive; · = no result given. Unless noted, no stated cut-off is given here; in the data, active means inhibition above about 30%; inconclusive means no clear call, values can overlap the other calls; inactive means below that.

SMILES | BoNT-A LC inh2 | Autofluor counter | Anthrax LF prot | MazEF act | BoNT F protease
c1ccc(-c2nn[nH]n2)cc1 | ? | 4346 | -14.1 | 5.0 | ?
CCCCN1C(=O)C(CC(=O)NC(c2ccccc2)c2ccccc2)CC(C(=O)N(C(C)C)C(C)C)=C1C (stereo not drawn) | 0.5 | 3888 | -5.0 | -10.0 | -4.4
CN(CC(=O)Nc1cccc(F)c1)C(=O)c1ccc(N2CCCCC2)c([N+](=O)[O-])c1 | · | · | · | 8.2 | ·
O=C(Nc1ccc2c(c1)OCCO2)c1ccc(S(=O)(=O)N2CCCCC2)cc1 | -0.1 | 16458* | -3.7 | 7.9 | -2.3
COc1ccc(C(=O)N/C(=C\c2ccccc2)C(=O)Nc2ccccc2C(=O)O)cc1 | 0.4 | 6022 | 0.3 | 1.1 | 3.7
CC(C)CN(C(=O)COc1ccc(Br)cc1C=O)C1CCS(=O)(=O)C1 (stereo not drawn) | -7.6 | ? | 3.7 | -1.3 | -6.0
O=C(NCCc1ccccc1)c1cc(S(=O)(=O)N2CCOCC2)ccc1F | 0.1 | 3609 | -1.4 | 6.5 | -7.3
Cc1cc(C)cc(Nc2nc3c([nH]2)c(=O)n(C)c(=O)n3C)c1 | -0.4 | 2591 | -0.2 | 1.5 | -5.8
Cc1nc(CC(=O)N2CCN(c3cccc(C)c3C)CC2)cs1 | -1.4 | 20386* | 2.4 | -4.8 | -5.7
CN(C)c1ccc(/C=C2\SC(=S)N(Nc3ncc(C(F)(F)F)cc3Cl)C2=O)cc1 | 6.1 | 10036 | 3.7 | 52.5* | 13.9
COc1ccccc1N1CCN(C(=O)C(NS(=O)(=O)c2cccs2)c2ccccc2)CC1 (stereo not drawn) | -1.7 | 16978* | -0.4 | 0.5 | -1.4
COc1ccccc1-n1c(C)nnc1SCC(=O)Nc1cc(C)cc(C)c1 | 0.3 | 23628* | -2.5 | 3.2 | -0.4
COc1ccc(C2=Nc3ccccc3NC(=O)C2N(Cc2ccccc2)C(=O)C2=NNC(=O)CC2)cc1 (stereo not drawn) | 1.7 | 4058 | 4.2 | · | -2.7
O=C(COC(=O)c1ccc(Cl)s1)c1cc2ccccc2o1 | -1.9 | 20753* | -5.0 | -6.7 | -4.7
COC(=O)c1c(NC(=O)CC2SCC(C(=O)OC)NC2=O)sc2c1CCCC2 (stereo not drawn) | -3.0 | 24791* | -0.9 | 3.3 | -4.6
O=C1CC(N2C(=O)/C(=C/C=C/c3ccccc3)SC2=S)C(=O)N1c1ccccc1 (stereo not drawn) | 64.2* | 2114 | 34.8* | 0.0 | 21.1
CCCCNC(=O)COC(=O)c1c2c(nc3ccccc13)/C(=C/c1cccs1)CC2 | 38.7* | 6060 | 25.1 | -21.7 | 18.9
O=C(NCc1ccc2c(c1)OCO2)c1c[nH]c2ccc(S(=O)(=O)N3CCOCC3)cc2c1=O | 1.9 | 21299* | -7.3 | 2.6 | 3.5
COc1ccc(CNC(=O)CC[C@H]2O[C@@H](n3cc(C)c(=O)[nH]c3=O)C[C@@H]2O)cc1 | -1.1 | 6280 | -8.7 | · | -3.1
CCCCNC(=O)C1(C)CCCCN1C(=O)c1ccc2c(c1)C(C)(C)CCC2(C)C (stereo not drawn) | -0.4 | 2900 | 3.0 | · | 2.4
CCOC(=O)N1CCC(Nc2nc(OC)nc(OC)n2)CC1 | ? | 22300* | -3.2 | -5.2 | 1.2
CCc1c(C)nc2ncnn2c1N1CCCC(C(=O)Nc2ccc(NC(C)=O)cc2)C1 (stereo not drawn) | 0.4 | 2476 | 0.5 | 0.3 | 1.9
CC(C)N(Cc1nc(-c2ccccc2)no1)C(=O)C1CCCCC1 | 0.1 | 23062* | -4.7 | -1.0 | 0.0
CCOc1cc(C=O)ccc1OCCSc1ccc(C)cc1 | 2.6 | 10538 | -3.0 | -13.2 | 7.8
CCOC(=O)c1ccc2c(c1)N(CC(=O)N1CCCC1)C(=O)C(C)(C)O2 | ? | 23746* | -2.5 | -4.1 | -4.3
SMILES | BoNT-A LC inh2 | Autofluor counter | Anthrax LF prot | MazEF act | BoNT F protease
CC1=C(C(=O)N2CCCCCC2)CC(CC(=O)NCc2ccco2)C(=O)N1Cc1ccccc1 (stereo not drawn) | -0.2 | 6003 | -4.2 | · | -4.5
COc1ccc(NC(=O)C23CC4CC(C2)CC(n2cnc(Br)n2)(C4)C3)cc1OC | ? | 16534* | -4.1 | -0.5 | -4.1
COc1ccc(CNC(=O)Nc2nc(C(N)CCc3ccccc3)cs2)cc1 (stereo not drawn) | -0.1 | 3792 | -4.1 | · | -15.9
COc1ccc(N2C(=O)C(CC(=O)O)S/C2=N\N=C\c2cccs2)cc1 (stereo not drawn) | 3.3 | 3074 | 3.2 | -12.0 | 43.3*
COc1ccc(CCNC(=O)c2cc3cc(F)ccc3nc2C)cc1OC | 0.6 | 5514 | 9.7 | 3.6 | 2.1
CCN(CC)c1ccc(/C=N/Nc2ccccc2)c(O)c1 | 1.7 | 22767* | -1.5 | 9.1 | -0.2
